The values below come from PubChem BioAssay (EPA / NIEHS).

A word on the AC50: it is the concentration giving half of the maximal activity seen.

For assay [1], the target named is human Retinoid X Receptor beta (RXRb), RXRB (gene 6257) (UniProt P28702). As to the kind of experiment: ATG_RXRb_TRANS: Attagene TRANS-FACTORIAL HepG2 Assay for human Retinoid X Receptor beta (RXRb) (AID 2283013; active means hit-call score of the fitted dose curve at least 0.9, where 1 is the maximum). The procedure, abridged: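 HepG2 cells transiently transfected with multiplexed reporter units driven by GAL4-UAS and exogenous chimeric NR-Gal4 proteins; treated 24 h. Reporter mRNA measured by RT-PCR, 6-FAM labelling and capillary electrophoresis; gain-of-signal fitted versus DMSO baseline.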
Sequence of human Retinoid X Receptor beta (RXRb), RXRB (gene 6257) (P28702 whole entry, looked up, the tested form may be a part): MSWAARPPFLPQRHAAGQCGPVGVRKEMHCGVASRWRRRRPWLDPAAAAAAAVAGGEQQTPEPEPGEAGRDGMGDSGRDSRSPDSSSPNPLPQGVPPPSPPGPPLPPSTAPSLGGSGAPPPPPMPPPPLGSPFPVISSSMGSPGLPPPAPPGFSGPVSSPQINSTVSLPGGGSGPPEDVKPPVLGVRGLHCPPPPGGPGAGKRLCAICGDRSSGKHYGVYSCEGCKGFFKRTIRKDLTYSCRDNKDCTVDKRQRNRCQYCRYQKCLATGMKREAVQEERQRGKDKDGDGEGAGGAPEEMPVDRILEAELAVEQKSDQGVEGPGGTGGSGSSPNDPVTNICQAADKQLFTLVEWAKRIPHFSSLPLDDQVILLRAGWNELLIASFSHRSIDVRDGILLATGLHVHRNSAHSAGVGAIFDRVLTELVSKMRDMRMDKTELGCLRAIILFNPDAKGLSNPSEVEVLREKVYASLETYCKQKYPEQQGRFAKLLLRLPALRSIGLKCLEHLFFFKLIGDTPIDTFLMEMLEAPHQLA

For assay [2], the target named is human Thyroid Receptor alpha (THRa1), THRA (gene 7067) (UniProt P10827). As to the kind of experiment: ATG_THRa1_TRANS: Attagene TRANS-FACTORIAL HepG2 Assay for human Thyroid Receptor alpha (THRa1) (AID 2283014; active means hit-call score of the fitted dose curve at least 0.9, where 1 is the maximum). The gist of the method:
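Transcripts from GAL4-UAS-driven reporters, measured after 24 h compound exposure by RT-PCR plus capillary electrophoresis of 6-FAM-labeled fragments, were fitted for gain of signal relative to DMSO. Cells: transiently transfected HepG2 expressing NR-Gal4 chimeras.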

Read-out in assay [3]: E-selectin (Homo sapiens) (UniProt P16581)
Nature of the assay: BSK_3C_Eselectin: BioMAP Diversity Plus: 3C Assay for Eselectin Biomarker Activity (AID 2283015).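 On outcome: cell surface E-selectin protein quantified by ELISA 24 h after dosing.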 To be noted: primary human endothelial cells (HUVEC); actives raise or lower the signal. The procedure, abridged:
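E-selectin ELISA readout, fitted bidirectionally relative to DMSO, taken 24 h post-dosing in HUVEC cultures of the 3C system. Overt cytotoxicity tracked with sulforhodamine B staining of parallel wells.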

Read-out in assay [4]: Interleukin-1 alpha (IL1a), IL1A (gene 3552)
Nature of the assay: BSK_BE3C_IL1a: BioMAP Diversity Plus: BE3C Assay for Interleukin-1 alpha (IL1a) Biomarker Activity (AID 2283016). Particulars: primary human bronchial epithelial cells; actives raise or lower the signal. The gist of the method: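 Human primary bronchial epithelial cells (BE3C system) were dosed with compound and IL-1a measured by ELISA 24 h later. Activity was fitted bidirectionally against DMSO baseline; cytotoxicity was tracked in parallel cultures by SRB total-protein staining.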

Read-out in assay [5]: Monocyte Chemoattractant Protein-1 (MCP1), CCL2 (gene 6347)
Nature of the assay: BSK_3C_MCP1: BioMAP Diversity Plus: 3C Assay for Monocyte Chemoattractant Protein-1 (MCP1) Biomarker Activity (AID 2283017). To be noted: primary human endothelial cells (HUVEC); actives raise or lower the signal. The gist of the method: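 MCP-1 was measured by ELISA 24 h after dosing in primary HUVEC 3C cultures and fitted in both directions relative to DMSO; cytotoxicity was checked by SRB total-protein staining in parallel wells.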

Read-out in assay [6]: Monocyte Chemoattractant Protein-1 (MCP1), CCL2 (gene 6347)
Nature of the assay: BSK_4H_MCP1: BioMAP Diversity Plus: 4H Assay for Monocyte Chemoattractant Protein-1 (MCP1) Biomarker Activity (AID 2283018). Particulars: primary human endothelial cells (HUVEC); actives raise or lower the signal. The gist of the method:
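Human umbilical vein endothelial cells (4H system) dosed with chemical; MCP-1 measured by ELISA 24 h after dosing. Bidirectional curve fitting against DMSO negative control as baseline; parallel SRB total-protein staining tracks overt cytotoxicity.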

Read-out in assay [7]: Human Leukocyte Antigen - DR isotype (HLADR), HLA-DRA (gene 3122)
As to the kind of experiment: BSK_3C_HLADR: BioMAP Diversity Plus: 3C Assay for Human Leukocyte Antigen - DR isotype (HLADR) Biomarker Activity (AID 2283019).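 On outcome: ELISA of cell-surface HLA-DR on HUVEC 24 h after dosing.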 Particulars: primary human endothelial cells (HUVEC); actives raise or lower the signal. The procedure, abridged:
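Bidirectional fitting against DMSO was applied to the HLA-DR ELISA signal from human umbilical vein endothelial cells, 24 h post-dose. Cytotoxicity came from parallel SRB total-protein staining; 3C proliferation was counted by SRB at 48 h.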

Read-out in assay [8]: Interleukin-8 (IL8), CXCL8 (gene 3576)
Nature of the assay: BSK_3C_IL8: BioMAP Diversity Plus: 3C Assay for Interleukin-8 (IL8) Biomarker Activity (AID 2283020). Particulars: primary human endothelial cells (HUVEC); actives raise or lower the signal. The procedure, abridged:
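Primary human umbilical vein endothelial cells (3C system) were exposed to test chemical for 24 h, then IL-8 was quantified by ELISA. Responses were fitted bidirectionally against DMSO vehicle as baseline.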

Read-out in assay [9]: Monokine induced gamma interferon (MIG), CXCL9 (gene 4283)
Nature of the assay: BSK_3C_MIG: BioMAP Diversity Plus: 3C Assay for Monokine induced gamma interferon (MIG) Biomarker Activity (AID 2283021).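 On AC50: MIG protein level measured by immunoassay in the treated endothelial cultures.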 To be noted: primary human endothelial cells (HUVEC); actives raise or lower the signal. The gist of the method: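 Primary human umbilical vein endothelial cells in the 3C system were exposed to chemical for 24 h, after which MIG was quantified by ELISA. Activity was fitted bidirectionally against DMSO as negative control and baseline.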

Assay [10] in a line: BSK_3C_SRB: Viability Assessment in the BioMAP Diversity Plus: 3C Assay (AID 2283023).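 Further: fitted both ways against DMSO so a hit may be signal rise or drop.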 To be noted: primary human endothelial cells (HUVEC). The procedure, abridged:
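Cytotoxicity readout in parallel HUVEC 3C cultures: after 24 h compound exposure, cells fixed with 10% TCA, stained with 0.1% SRB and read at 560 nm. Gain or loss relative to DMSO fitted.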

Read-out in assay [11]: Matrix Metallopeptidase 1 (MMP1), MMP1 (gene 4312)
As to the kind of experiment: BSK_BE3C_MMP1: BioMAP Diversity Plus: BE3C Assay for Matrix Metallopeptidase 1 (MMP1) Biomarker Activity (AID 2283024). Particulars: primary human bronchial epithelial cells; actives raise or lower the signal. The procedure, abridged:
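Primary human bronchial epithelial cells were dosed with test chemicals, and MMP1 levels were measured by ELISA 24 h later. Data were fitted bidirectionally against DMSO as the negative control and activity baseline.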

The nature of assay [12]: BSK_3C_Vis: BioMAP Diversity Plus: 3C Assay for Morphology Visualization (AID 2283025).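 Further: fitted both ways so gain or loss versus DMSO counts.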 To be noted: primary human endothelial cells (HUVEC). The procedure, abridged: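 Human umbilical vein endothelial cells in the 3C system were imaged by light microscopy 24 h after chemical dosing to record cell morphology. Activity was fitted bidirectionally against DMSO as negative control and baseline; the endpoint serves as a background control.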

Read-out in assay [13]: Pselectin, SELP (gene 6403)
As to the kind of experiment: BSK_4H_Pselectin: BioMAP Diversity Plus: 4H Assay for Pselectin Biomarker Activity (AID 2283026). To be noted: primary human endothelial cells (HUVEC); actives raise or lower the signal. The procedure, abridged:
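Primary human umbilical vein endothelial cells were exposed to test chemical for 24 h, then cell-surface P-selectin was quantified by ELISA. Activity was fitted bidirectionally against DMSO as negative control and baseline.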

The nature of assay [14]: BSK_4H_SRB: Viability Assessment in the BioMAP Diversity Plus: 4H Assay (AID 2283027).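 Further: cells exposed to compound for 24 h before staining.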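 On AC50: curves fitted both ways versus DMSO so AC50 may be loss or gain.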 Particulars: primary human endothelial cells (HUVEC). The procedure, abridged: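 Absorbance at 560 nm of SRB-stained total protein served as the viability read-out in confluent primary human umbilical vein endothelium 24 h after chemical treatment. Curves were fitted bidirectionally against DMSO as negative control.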

The nature of assay [15]: BSK_BE3C_SRB: Viability Assessment in the BioMAP Diversity Plus: BE3C Assay (AID 2283028).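 On AC50: fitted both ways so AC50 may mark signal gain or loss versus DMSO.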 Particulars: primary human bronchial epithelial cells. The procedure, abridged: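 Cytotoxicity read-out: SRB (0.1%) staining of TCA-fixed (10%) human lung bronchial epithelial cells, absorbance 560 nm, 24 h post-dosing. Curves fitted both directions relative to DMSO.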
Read-out in assay [16]: Thrombomodulin, THBD (gene 7056)
Nature of the assay: BSK_3C_Thrombomodulin: BioMAP Diversity Plus: 3C Assay for Thrombomodulin Biomarker Activity (AID 2283029). To be noted: primary human endothelial cells (HUVEC); actives raise or lower the signal. The gist of the method: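 Primary human umbilical vein endothelial cells (3C system) were exposed to chemical for 24 h, then thrombomodulin levels were measured by ELISA. Activity was fitted bidirectionally against the DMSO negative control as baseline.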

Read-out in assay [17]: Urokinase-type plasminogen activator receptor (uPAR), PLAUR (gene 5329)
As to the kind of experiment: BSK_4H_uPAR: BioMAP Diversity Plus: 4H Assay for Urokinase-type plasminogen activator receptor (uPAR) Biomarker Activity (AID 2283030). To be noted: primary human endothelial cells (HUVEC); actives raise or lower the signal. The gist of the method:
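uPAR level read by ELISA on HUVEC cultures (BioMAP 4H) 24 h post-dosing, analyzed for gain or loss relative to DMSO. Parallel SRB staining assessed overt cytotoxicity.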

Read-out in assay [18]: Vascular endothelial growth factor receptor 2 (Homo sapiens) (UniProt P35968)
Nature of the assay: BSK_4H_VEGFRII: BioMAP Diversity Plus: 4H Assay for Vascular endothelial growth factor receptor 2 (VEGFR2) Biomarker Activity (AID 2283031). To be noted: primary human endothelial cells (HUVEC); actives raise or lower the signal. The procedure, abridged: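 Measured by ELISA after 24 h of compound treatment: VEGFR2 on primary human umbilical vein endothelial cells, fitted in both directions relative to DMSO. Parallel cultures received SRB staining (560 nm) for overt cytotoxicity.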

Read-out in assay [19]: Human Leukocyte Antigen - DR isotype (HLADR), HLA-DRA (gene 3122)
Nature of the assay: BSK_BE3C_HLADR: BioMAP Diversity Plus: BE3C Assay for Human Leukocyte Antigen - DR isotype (HLADR) Biomarker Activity (AID 2283032). To be noted: primary human bronchial epithelial cells; actives raise or lower the signal. The gist of the method: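 Human primary bronchial epithelial cells in the BE3C system were exposed to chemicals for 24 h, after which HLA-DR levels were quantified by ELISA. Activity was fitted bidirectionally, gain or loss of signal, against DMSO as negative control and baseline.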

For assay [20], the target named is human Vitamin D Receptor (VDR), VDR (gene 7421) (UniProt P11473). Nature of the assay: ATG_VDR_TRANS: Attagene TRANS-FACTORIAL HepG2 Assay for human Vitamin D Receptor (VDR) (AID 2283022; active means hit-call score of the fitted dose curve at least 0.9, where 1 is the maximum). The gist of the method:
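Transactivation by an exogenous VDR-Gal4 chimera in transiently transfected HepG2 cells was measured as reporter transcript level 24 hours after chemical treatment. RT-PCR products were analysed by capillary electrophoresis and fitted in the positive direction relative to DMSO.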

Inconclusive results are not listed. Where a structure was tested more than once in an assay, its records may differ in their call. Calls of active or inactive are those of the source. How the source made its calls, unless noted: active means hit-call score of the fitted dose curve at least 0.9, where 1 is the maximum; inactive means score below 0.9.

Sequence of E-selectin (Homo sapiens) (P16581 whole entry, looked up): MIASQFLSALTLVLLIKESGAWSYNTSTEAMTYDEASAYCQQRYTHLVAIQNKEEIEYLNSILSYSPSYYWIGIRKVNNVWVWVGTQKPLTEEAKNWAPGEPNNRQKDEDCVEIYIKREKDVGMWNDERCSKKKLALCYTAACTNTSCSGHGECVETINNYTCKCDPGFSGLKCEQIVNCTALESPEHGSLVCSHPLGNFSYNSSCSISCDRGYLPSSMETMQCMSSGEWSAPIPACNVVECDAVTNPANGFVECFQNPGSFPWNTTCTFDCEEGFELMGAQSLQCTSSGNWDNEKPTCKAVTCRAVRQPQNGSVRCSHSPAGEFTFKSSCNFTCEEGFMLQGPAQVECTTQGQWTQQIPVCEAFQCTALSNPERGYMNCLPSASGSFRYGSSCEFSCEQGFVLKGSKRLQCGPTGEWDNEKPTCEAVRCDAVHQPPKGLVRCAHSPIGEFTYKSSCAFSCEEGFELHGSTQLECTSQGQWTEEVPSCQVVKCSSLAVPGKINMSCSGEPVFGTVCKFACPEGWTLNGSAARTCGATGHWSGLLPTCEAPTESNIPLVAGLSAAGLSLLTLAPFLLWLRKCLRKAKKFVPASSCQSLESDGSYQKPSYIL
Sequence of human Vitamin D Receptor (VDR), VDR (gene 7421) (P11473 whole entry, looked up, the tested form may be a part): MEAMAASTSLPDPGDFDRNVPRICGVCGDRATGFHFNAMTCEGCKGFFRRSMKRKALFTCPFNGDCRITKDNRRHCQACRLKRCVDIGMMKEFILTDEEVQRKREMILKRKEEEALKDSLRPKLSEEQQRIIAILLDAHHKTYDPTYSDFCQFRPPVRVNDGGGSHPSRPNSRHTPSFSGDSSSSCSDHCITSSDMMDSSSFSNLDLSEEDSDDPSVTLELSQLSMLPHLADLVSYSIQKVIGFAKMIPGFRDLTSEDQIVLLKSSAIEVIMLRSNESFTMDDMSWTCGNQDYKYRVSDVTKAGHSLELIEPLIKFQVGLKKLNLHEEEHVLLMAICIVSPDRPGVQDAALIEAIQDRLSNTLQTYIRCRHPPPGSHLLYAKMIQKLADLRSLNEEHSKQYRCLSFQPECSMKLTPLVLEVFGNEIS
Sequence of human Thyroid Receptor alpha (THRa1), THRA (gene 7067) (P10827 whole entry, looked up, the tested form may be a part): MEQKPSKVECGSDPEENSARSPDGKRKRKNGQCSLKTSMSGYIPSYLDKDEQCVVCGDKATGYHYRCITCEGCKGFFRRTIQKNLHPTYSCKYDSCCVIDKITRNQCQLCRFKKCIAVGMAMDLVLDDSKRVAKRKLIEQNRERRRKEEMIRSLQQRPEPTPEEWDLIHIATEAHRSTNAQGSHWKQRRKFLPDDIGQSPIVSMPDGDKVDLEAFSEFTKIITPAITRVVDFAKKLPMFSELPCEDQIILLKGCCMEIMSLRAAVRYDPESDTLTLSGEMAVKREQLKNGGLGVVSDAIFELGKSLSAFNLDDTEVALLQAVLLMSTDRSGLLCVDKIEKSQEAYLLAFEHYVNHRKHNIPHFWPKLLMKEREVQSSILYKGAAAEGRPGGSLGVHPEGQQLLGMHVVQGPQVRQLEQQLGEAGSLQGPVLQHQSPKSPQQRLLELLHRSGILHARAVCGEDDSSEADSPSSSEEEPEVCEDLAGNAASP

As for `CCOc1nc(F)cc2nc(S(=O)(=O)Nc3c(Cl)cccc3C(=O)OC)nn12`, the compound was classed as inactive in [1], in [2], in [3], in assay [4], in assay [5] and in assay [6]. Moreover, the outcome in assay [7], in [8], in assay [9], in [10], in [11] and in assay [12] was inactive. Also, the outcome in assay [13], in assay [14], in assay [15], in assay [16], in assay [17] and in assay [18] was inactive. The outcome in assay [19] was inactive.
Turning to `CC(=O)Nc1ccc2c(c1)Cc1cc(NC(C)=O)ccc1-2`, the call in assay [1], in assay [2] and in [20] was inactive.
As to `Nc1ccc(-c2ccc(F)cc2)cc1`, the call in [1] and in [2] was inactive.
Regarding `c1ccc2c(c1)ccc1cc3c(ccc4ccccc43)cc12`, the outcome in assay [1], in assay [2], in assay [3], in assay [4], in assay [5] and in assay [6] was inactive. The result in [7], in assay [8], in assay [9], in assay [10], in assay [12] and in assay [13] was inactive. Further, the result in assay [14], in assay [15], in [16], in assay [17], in assay [18] and in assay [19] was inactive. The half-maximal activity concentration (AC50) in assay [11] is 0.015 µM (active); in assay [12], 35.7 µM (active); in assay [17], 0.267 µM (active).
`O=C(Nc1ccccc1SSc1ccccc1NC(=O)c1ccccc1)c1ccccc1`: the call in [1], in [2], in assay [3], in [4], in [8] and in assay [9] was inactive. The result in assay [10], in assay [11], in [13], in assay [14], in [15] and in assay [17] was inactive. For the same compound, the outcome in assay [18] and in assay [19] was inactive. Also, the AC50 in assay [5] is 8.27 µM (active); in [6] it was 9.13 µM (active); in assay [7], 10 µM (active); in assay [12] it was 14.1 µM (active); in assay [16] it was 5.7 µM (active).
On to `CCCCCCCCCCCCCCCC[N+](C)(C)CC`, for which the concentration at half-maximal activity (AC50) in assay [1] was 13 µM (active); in [2], 12.1 µM (active); in assay [3] it was 3.48 µM (active); in [4], 7.31 µM (active); in assay [5], 2.66 µM (active); in assay [6], 0.845 µM (active). In addition, the AC50 in assay [7] is 0.932 µM (active); in [8], 3.73 µM (active); in assay [9] it was 4.05 µM (active); in assay [10] it was 0.697 µM (active); in assay [11] it was 3.2 µM (active); in assay [12] it was 0.533 µM (active). In addition, the AC50 in assay [13] is 6.2 µM (active); in assay [14], 1.57 µM (active); in assay [15], 5.12 µM (active); in [16], 2.35 µM (active); in assay [19] it was 2.28 µM (active). Further, the call in assay [20] and in assay [17] was inactive.
Regarding `CCC(CO)CO`, the outcome in assay [1] and in [2] was inactive.
With `CCN(Cc1cccc(S(=O)(=O)O)c1)c1ccc(C(=C2C=CC(=[N+](CC)Cc3cccc(S(=O)(=O)[O-])c3)C=C2)c2ccccc2)cc1`, the compound was classed as inactive in [1] and in assay [2].
As to `CC(C)(C)C1CCCCC1=O` (stereo unspecified), in [1], the AC50 is 91.4 µM (active). The compound was called inactive in [2].
For `O=C(O)c1cc2ccccc2nc1C(=O)O`, the outcome in assay [1] and in assay [20] was inactive.
